Among the test systems are SR leukemia; RPMI-8226 leukemia; OVCAR-8 ovarian; OVCAR-4 ovarian; SK-OV-3 ovarian; IGROV1 ovarian; OVCAR-3 ovarian; HS 578T breast; NCI/ADR-RES ovarian; BT-549 breast; MDA-MB-435 melanoma; SW-620 colon; MCF7 breast; HCT-116 colon; HCC-2998 colon; KM12 colon; OVCAR-5 ovarian; T-47D breast.
What all share (test): NCI-60 one-dose screen, 48 h (100 = growth as untreated, 0 = no growth, -100 = all killed)
Conditions in all cases: 10 µM unless noted

This is part of a sample that, as a whole, favours compounds with a hit. Of some 83,000 tested, about 20% had one in any assay.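 A percent growth of 40 corresponds to 60% growth inhibition; 0 means no net growth; -100 means all cells died. Active threshold: below 10.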 Unmarked numbers belong to inactive results. Calls of active or inactive are those of the source.

On to `O=C(NCCNCCO)c1cc([N+](=O)[O-])cc([N+](=O)[O-])c1O`, for which the growth in the assay with SR leukemia is 99.8%; in the assay with RPMI-8226 leukemia, 96.7%; in the assay on OVCAR-8 ovarian, 101%; with OVCAR-4 ovarian it was 108%; in the assay with SK-OV-3 ovarian, 111%; in the assay with IGROV1 ovarian, 107%. Further, the growth with OVCAR-3 ovarian was 110%; in the assay with HS 578T breast it was 109%; in the assay with NCI/ADR-RES ovarian, 107%; in the assay with BT-549 breast, 121%; with MDA-MB-435 melanoma, 104%; in the assay on SW-620 colon, 103%. The growth was 102% with MCF7 breast, 103% in the assay on HCT-116 colon, 101% with HCC-2998 colon and 108% in the assay on KM12 colon.

In the case of `CC([C@H]1CC=C2C3CCC4=C[C@@H](N(C)C)CC[C@]4(C)C3CC[C@@]21C)N(C)C` (some centres not stated), the growth in the assay on SR leukemia is 71.5%; with OVCAR-8 ovarian, 85.3%; in the assay with OVCAR-5 ovarian it was 86.3%; in the assay with OVCAR-4 ovarian, 8.25% (active); with SK-OV-3 ovarian it was 80.3%; in the assay on IGROV1 ovarian, 50.8%. Besides, the growth in the assay on OVCAR-3 ovarian is 42%; in the assay on HS 578T breast it was 61%; with NCI/ADR-RES ovarian it was 68.8%; in the assay with T-47D breast, 29.1%; with BT-549 breast, 90.5%; with MDA-MB-435 melanoma it was -67.5% (active). Moreover, the growth in the assay with SW-620 colon was 9.89% (active); in the assay with MCF7 breast it was 34.9%; with HCT-116 colon, -57% (active); in the assay on HCC-2998 colon it was 49.6%; with KM12 colon, 30.6%.

As for `CC(C)OC(=O)Nn1cnc2ccccc21`, the growth in the assay on RPMI-8226 leukemia is 98.6%; in the assay on OVCAR-8 ovarian, 111%; with OVCAR-5 ovarian, 96.7%; in the assay with OVCAR-4 ovarian, 126%; in the assay on SK-OV-3 ovarian it was 114%; in the assay on IGROV1 ovarian, 23.8%. Moreover, the growth in the assay with OVCAR-3 ovarian is 111%; with HS 578T breast, 114%; in the assay with NCI/ADR-RES ovarian, 110%; in the assay with T-47D breast, 114%; in the assay with BT-549 breast it was 116%; with MDA-MB-435 melanoma, 110%. In addition, the growth was 111% in the assay with SW-620 colon; 120% with MCF7 breast; 87.4% in the assay on HCT-116 colon; 105% in the assay with HCC-2998 colon; 114% in the assay with KM12 colon.

Regarding `COc1cc(/C=C/C(=O)/C=C(/C=C/c2ccc(OC(C)=O)c(OC)c2)OB(F)F)ccc1OC(C)=O`, the growth in the assay with SR leukemia was -2.62% (active); with RPMI-8226 leukemia, 14.3%; in the assay on OVCAR-8 ovarian, 20%; in the assay with OVCAR-4 ovarian, 69.6%; in the assay with SK-OV-3 ovarian, 94.8%; with IGROV1 ovarian, 65.5%. Moreover, the growth in the assay with HS 578T breast was 76.2%; with NCI/ADR-RES ovarian, 43.6%; in the assay on T-47D breast, 41.9%; in the assay with MDA-MB-435 melanoma it was 41%; with SW-620 colon, 17.5%; in the assay on HCT-116 colon, 6.64% (active). Moreover, the growth in the assay on HCC-2998 colon is 100%; in the assay on KM12 colon, 73.8%.

For the molecule `COc1cc([C@@H]2c3cc4c(cc3[C@H](O)[C@H]3COC[C@@H]23)OCO4)cc(OC)c1OC`, the growth was 25.9% with SR leukemia; 98.9% in the assay with OVCAR-8 ovarian; 101% in the assay with OVCAR-5 ovarian; 85.8% with OVCAR-4 ovarian; 98.3% in the assay on SK-OV-3 ovarian; 71.1% in the assay with IGROV1 ovarian. Also, the growth was 56.8% in the assay on OVCAR-3 ovarian; 64.9% in the assay on NCI/ADR-RES ovarian; 83.7% with T-47D breast; 90.6% in the assay on BT-549 breast; -12.4% (active) in the assay on MDA-MB-435 melanoma; 54.4% in the assay on SW-620 colon. Further, the growth in the assay with MCF7 breast is 30.9%; with HCT-116 colon, 66.7%; with HCC-2998 colon, 85.5%; in the assay with KM12 colon, 49.5%.

With `COc1cccc2c1n([O-])c1cccc(OC)c1[n+]2=O`, the growth with SR leukemia is 19.8%; in the assay on RPMI-8226 leukemia it was 31.8%; with OVCAR-8 ovarian, 52.8%; in the assay on SK-OV-3 ovarian, 90.8%; in the assay with IGROV1 ovarian it was -46.3% (active); with OVCAR-3 ovarian, 164%. Moreover, the growth in the assay on HS 578T breast was 99%; with NCI/ADR-RES ovarian, 61.1%; in the assay on T-47D breast, 50.2%; in the assay on BT-549 breast, 71.5%; in the assay with MDA-MB-435 melanoma it was 91.5%; with SW-620 colon it was 68%. The growth with MCF7 breast was 36.9%; in the assay with HCT-116 colon, 48.5%; in the assay on HCC-2998 colon, -4.2% (active); with KM12 colon, 73.3%.

For `CC(=O)NNC(=O)c1sc(NC(C)=O)nc1C`, the growth in the assay with SR leukemia is 87.4%; in the assay with RPMI-8226 leukemia, 105%; with OVCAR-8 ovarian it was 95.6%; in the assay with OVCAR-4 ovarian it was 122%; with SK-OV-3 ovarian, 92.6%; in the assay with IGROV1 ovarian, 23.4%. Also, the growth in the assay on OVCAR-3 ovarian was 103%; in the assay on NCI/ADR-RES ovarian it was 104%; in the assay with T-47D breast it was 76.5%; with MDA-MB-435 melanoma it was 110%; with SW-620 colon, 96.9%; in the assay with MCF7 breast it was 87.4%. Further, the figures for the growth with HCT-116 colon, with HCC-2998 colon and in the assay with KM12 colon were 90.5%, 73.8% and 105%, respectively.

For `CC(CCN1CCN(CCC(C)CC(C)(C)C)C1CC(C)CC(C)(C)C)CC(C)(C)C` (configuration not stated), the growth with SR leukemia was 5.62% (active); with RPMI-8226 leukemia, 76.4%; in the assay with OVCAR-8 ovarian it was 89.8%; with OVCAR-4 ovarian, 98.2%; in the assay with SK-OV-3 ovarian it was 96.4%; with IGROV1 ovarian it was 81.7%. For the same molecule, the growth was 73.3% in the assay with OVCAR-3 ovarian; 112% with HS 578T breast; 98.3% in the assay on NCI/ADR-RES ovarian; 91.8% with T-47D breast; 104% in the assay with MDA-MB-435 melanoma; 89.4% in the assay with SW-620 colon. The growth is 60.9% in the assay with HCT-116 colon, 78.2% with HCC-2998 colon and 91% with KM12 colon.

Take `O=C(Nc1ccc(Cl)c(Cl)c1)O/N=C\c1c(Cl)ccc([N+](=O)[O-])c1Cl`: the growth is -23.7% (active) in the assay with SR leukemia; -52.7% (active) in the assay with RPMI-8226 leukemia; 8% (active) in the assay with OVCAR-8 ovarian; -65.8% (active) in the assay on OVCAR-4 ovarian; 61.3% with SK-OV-3 ovarian; -45.8% (active) in the assay on IGROV1 ovarian. Also, the growth was -99.3% (active) in the assay on OVCAR-3 ovarian; 16.5% in the assay with NCI/ADR-RES ovarian; -46.8% (active) in the assay on T-47D breast; -6.07% (active) with BT-549 breast; -31% (active) in the assay with MDA-MB-435 melanoma; -79.3% (active) in the assay on SW-620 colon. Besides, the growth in the assay with MCF7 breast is -62.9% (active); in the assay on HCT-116 colon it was -83.5% (active); in the assay on HCC-2998 colon it was -64.7% (active); with KM12 colon, -71.8% (active).

Source of the values: PubChem BioAssay (NCI).
